Assay results as given in PubChem BioAssay (NCI).
Where “and” joins values, the source holds several entries; their conditions need not be identical. Equal entries are not always repeated. About 83,000 compounds went through this panel and 20% of them were active in at least one assay; those are over-represented in the sample as a whole.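 Values shown are percent growth following 48 h exposure of cells in 96-well plates to a single concentration of compound; below 10 was considered active.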

How the values were obtained:
Assay in all cases: NCI-60 one-dose screen, 48 h (100 = growth as untreated, 0 = no growth, -100 = all killed)
Conditions in all cases: 10 µM unless noted
NCI-H23 lung = tested on: NCI-H23 lung
NCI-H226 lung = tested on: NCI-H226 lung
NCI-H322M lung = tested on: NCI-H322M lung
HOP-62 NSCLC = tested on: HOP-62 NSCLC
NCI-H460 lung = tested on: NCI-H460 lung
HOP-92 NSCLC = tested on: HOP-92 NSCLC
NCI-H522 lung = tested on: NCI-H522 lung
A549/ATCC NSCLC = tested on: A549/ATCC NSCLC
786-0 renal = tested on: 786-0 renal
COLO 205 colon = tested on: COLO 205 colon
DU-145 prostate = tested on: DU-145 prostate
K-562 leukemia = tested on: K-562 leukemia
MALME-3M melanoma = tested on: MALME-3M melanoma
MDA-MB-231 breast = tested on: MDA-MB-231 breast
RXF 393 renal = tested on: RXF 393 renal
SF-268 CNS = tested on: SF-268 CNS
SF-295 CNS = tested on: SF-295 CNS
SF-539 CNS = tested on: SF-539 CNS
UACC-257 melanoma = tested on: UACC-257 melanoma
M14 melanoma = tested on: M14 melanoma

Measured: growth

COc1ccc(/C=N/NC(N)=S)cc1
inactive: NCI-H23 lung 89.2% | NCI-H226 lung 105% | NCI-H322M lung 103% | HOP-62 NSCLC 93.4% | NCI-H460 lung 103% | HOP-92 NSCLC 68.4% | NCI-H522 lung 89.4% | A549/ATCC NSCLC 82.1% | 786-0 renal 98.3% | COLO 205 colon 106% | DU-145 prostate 110% | K-562 leukemia 106% | MALME-3M melanoma 94.4% | MDA-MB-231 breast 101% | RXF 393 renal 95.8% | SF-268 CNS 104% | SF-295 CNS 106% | SF-539 CNS 103% | UACC-257 melanoma 102% | M14 melanoma 96.3%

CC(=O)c1cc2ccccc2o1
inactive: NCI-H23 lung 97.9% | NCI-H226 lung 107% | NCI-H322M lung 110% | HOP-62 NSCLC 99.7% | NCI-H460 lung 108% | HOP-92 NSCLC 106% | NCI-H522 lung 84.1% | A549/ATCC NSCLC 104% | 786-0 renal 94.1% | COLO 205 colon 114% | DU-145 prostate 112% | K-562 leukemia 97.9% | MALME-3M melanoma 107% | MDA-MB-231 breast 99.9% | RXF 393 renal 119% | SF-268 CNS 106% | SF-295 CNS 103% | SF-539 CNS 89% | UACC-257 melanoma 114% | M14 melanoma 99.5%

CCCCCCC(C)CC1=C(O)c2ccccc2C(=O)C1=O (stereo not given)
inactive: NCI-H23 lung 42.2% | NCI-H226 lung 37.3% | NCI-H322M lung 51.7% | HOP-62 NSCLC 59.3% | NCI-H460 lung 14.3% | HOP-92 NSCLC 67% | NCI-H522 lung 56.2% | A549/ATCC NSCLC 36% | 786-0 renal 27.1% | COLO 205 colon 80.2% | DU-145 prostate 45.2% | K-562 leukemia 31.1% | MALME-3M melanoma 54.9% | MDA-MB-231 breast 66.2% | RXF 393 renal 60% | SF-268 CNS 53.2% | SF-295 CNS 35.4% | SF-539 CNS 34% | UACC-257 melanoma 38.2% | M14 melanoma 44.1%

C/C=C/C(=O)OCCCCCCCCCCCC
inactive: NCI-H23 lung 105% | NCI-H226 lung 87.3% | NCI-H322M lung 114% | HOP-62 NSCLC 102% | NCI-H460 lung 108% | HOP-92 NSCLC 96.5% | NCI-H522 lung 96.3% | A549/ATCC NSCLC 84.2% | 786-0 renal 95% | COLO 205 colon 105% | DU-145 prostate 118% | K-562 leukemia 93.3% | MALME-3M melanoma 111% | MDA-MB-231 breast 93.2% | RXF 393 renal 110% | SF-268 CNS 106% | SF-295 CNS 105% | SF-539 CNS 109% | UACC-257 melanoma 94.4% | M14 melanoma 98.7%

Cn1c(N)c(N=O)c(=O)n(C)c1=O
inactive: NCI-H23 lung 96.2% | NCI-H226 lung 115% and 104% | NCI-H322M lung 113% and 88.7% | HOP-62 NSCLC 101% and 108% | NCI-H460 lung 111% and 102% | HOP-92 NSCLC 103% | NCI-H522 lung 97% and 73.4% | A549/ATCC NSCLC 106% and 96.8% | 786-0 renal 108% and 103% | COLO 205 colon 107% and 117% | DU-145 prostate 108% and 102% | K-562 leukemia 86.8% and 108% | MALME-3M melanoma 115% and 90.9% | MDA-MB-231 breast 108% and 98.7% | RXF 393 renal 170% and 109% | SF-268 CNS 94.6% and 90.7% | SF-295 CNS 105% and 103% | SF-539 CNS 107% and 100% | UACC-257 melanoma 101% | M14 melanoma 100% and 96.7%

COC(=O)CCOc1ccccc1
inactive: NCI-H23 lung 85.4% | NCI-H226 lung 105% | NCI-H322M lung 103% | HOP-62 NSCLC 101% | NCI-H460 lung 101% | HOP-92 NSCLC 86.2% | NCI-H522 lung 87.9% | A549/ATCC NSCLC 85% | 786-0 renal 95.3% | COLO 205 colon 118% | DU-145 prostate 110% | K-562 leukemia 71.7% | MALME-3M melanoma 91.8% | MDA-MB-231 breast 110% | RXF 393 renal 89% | SF-268 CNS 108% | SF-295 CNS 130% | SF-539 CNS 101% | UACC-257 melanoma 82.8% | M14 melanoma 106%

CC1(C)OC(=O)C(=Cc2ccc(C#N)cc2)C(=O)O1
inactive: NCI-H23 lung 104% | NCI-H226 lung 92.6% | NCI-H322M lung 113% and 103% | HOP-62 NSCLC 90.6% and 114% | NCI-H460 lung 107% and 101% | HOP-92 NSCLC 87.9% | NCI-H522 lung 79% and 103% | A549/ATCC NSCLC 77.4% | 786-0 renal 104% and 98.1% | COLO 205 colon 103% and 105% | DU-145 prostate 109% and 107% | K-562 leukemia 101% and 96.7% | MALME-3M melanoma 110% and 99.3% | MDA-MB-231 breast 113% and 123% | RXF 393 renal 102% | SF-268 CNS 104% and 102% | SF-295 CNS 103% and 97.7% | SF-539 CNS 111% and 105% | UACC-257 melanoma 72.2% and 96.3% | M14 melanoma 106% and 105%
